The list is not random: actives were taken first. Their share in the collection is about 7.5%.
ELG1 genotox: inducers of genotoxicity in HEK293T ELG1-luciferase cells; Potency, µM (highest dose often 46 µM), for inactives: top-dose activity change, positive = activation, actives largely listed as activators; HEK293T ELG1-luciferase reporter, luminescence, 16 h; AID 504466; 330,000 tested, 1.3% active; further: % of control where 0% means no effect; nearly all actives have a fitted effect of over 60% in size
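Reporter readout depends on ELG1 protein level, which increases with genetic stress. After 16 hr compound exposure at 37 °C, luciferase activity was quantified using ONE-Glo.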
Luc counter: counter-screen: inhibitors of Kinase-Glo firefly luciferase | 200,000 tested, 0.28% active | Kinase-Glo luciferase, ATP luminescence, 8 min | Q27757 | AID 1379 | Potency, µM (titrated, usually from 38.3 µM), for the others: at the highest dose activity change, negative = inhibition, actives largely listed as inhibitors; further: on the % scale 0 is the no-effect control and ±100 the full control effect; nearly all actives have a fitted effect of over 60% in size
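Compound is pinned into ATP-containing buffer (10 uM ATP, imidazole pH 7.2, 7 mM MgCl2). Kinase-Glo luciferase reagent is then added. Light output is recorded following an 8-min room-temperature incubation.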
FLuc counter: counter-screen for miR-21 project: firefly luciferase inhibitors or activators; P08659; purified FLuc, Km substrates, luminescence inhibition; Potency, µM (highest dose often 57.5 µM), inactives show at the highest dose activity change, negative = inhibition, actives largely listed as inhibitors; 360,000 tested, 6.9% active; AID 588342;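 further: plate controls were vehicle for no effect and reference inhibitor for full effect; nearly all actives have a fitted effect of over 55% in size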
Target sequence (P08659 whole entry, looked up): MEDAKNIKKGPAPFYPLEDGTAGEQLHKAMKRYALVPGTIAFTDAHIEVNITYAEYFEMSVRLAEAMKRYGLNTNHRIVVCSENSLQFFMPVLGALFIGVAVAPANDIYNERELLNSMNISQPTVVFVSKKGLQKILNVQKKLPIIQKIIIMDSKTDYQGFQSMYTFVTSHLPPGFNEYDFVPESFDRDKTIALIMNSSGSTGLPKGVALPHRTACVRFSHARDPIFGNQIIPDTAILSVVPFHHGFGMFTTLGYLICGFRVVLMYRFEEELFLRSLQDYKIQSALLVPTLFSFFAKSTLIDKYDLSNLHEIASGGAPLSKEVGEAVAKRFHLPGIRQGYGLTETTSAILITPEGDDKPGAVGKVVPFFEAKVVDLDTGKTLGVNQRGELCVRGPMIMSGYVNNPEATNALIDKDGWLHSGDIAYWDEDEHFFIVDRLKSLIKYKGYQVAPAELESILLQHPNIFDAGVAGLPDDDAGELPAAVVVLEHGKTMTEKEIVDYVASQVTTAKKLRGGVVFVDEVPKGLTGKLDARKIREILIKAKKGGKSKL
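Purified P. pyralis luciferase, 10 nM final, with Km-level 10 uM D-luciferin and 10 uM ATP in 50 mM Tris acetate pH 7.5, 10 mM Mg acetate, 0.01% Tween-20, 0.05% BSA; 6-point qHTS titration about 60 µM downward; luminescence read.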
NPC1 prom act: activates the NPC1 promoter | Huh7 NPC1 promoter luciferase reporter, 24 h | Potency, µM (top dose mostly 9.22 µM), inactives show at the top dose activation, hits mostly activators | 320,000 tested, 2.4% active | AID 485313; further: % of control where 0% means no effect; nearly all actives have a fitted effect of over 60% in size
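In 1536-well qHTS, Huh7 cells harboring an NPC1 promoter–luciferase construct received compound for 24 h; activation was quantified by luminescence following luciferase reagent addition.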
SMN2 splice up: enhancers of SMN2 splice variant expression; HEK293 SMN2-luciferase splicing reporter, luminescence, 30-36 h; Potency, µM (series often up to 46.1 µM), without a hit: at the top dose activity change, positive = activation, hits mostly activators; 210,000 tested, 2.8% active; further: % of control where 0% means no effect; nearly all actives have a fitted effect of over 55% in size
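HEK293 cells carry an SMN2 […]–luciferase reporter in which exon 7 inclusion puts luciferase in frame. Cells were plated 10-12 h before compound addition, then incubated 30-36 h at 37C. ONE-Glo luminescence was read; sodium butyrate at 4.5 mM final served as control.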
Rab9 promoter act: Rab9 promoter activation | Huh7 Rab9 promoter-luciferase reporter, luminescence, 24 h | Potency, µM (highest dose often 9.22 µM), without a hit: at the top dose activation, negative = inhibition, usual class: activators | 320,000 tested, 2.8% active; further: % of control where 0% means no effect; nearly all actives have a fitted effect of over 60% in size
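Stable Rab9-luc Huh7, 1500 cells/well, 2 h settle; cmpd in DMSO, 24 h, 37 °C/5% CO2; luciferase reagent 10 min RT; luminescence.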
Starred values were filed as active, the others as inactive; ? = inconclusive; . = no result given; ! = not confirmed by another sample; [ ] = another dose, or the depositor's remark. The call rests on the fitted dose curve; in most records, active means well fitted curve in the direction sought with a large enough effect; inconclusive means small, poorly fitted or top-dose-only effect, or another doubt; inactive means no such curve, though single readings can be large; an effect the other way counts as inactive or inconclusive. Potency means the concentration at half of the fitted maximal effect.

SMILES	ELG1 genotox	Luc counter	FLuc counter	NPC1 prom act	SMN2 splice up	Rab9 promoter act
CC1=NN(c2ccccc2)C(=O)/C1=C\N(O)c1ccccc1	-0.3%	.	?	-1.7%	.	12.2%
COc1ccc(NC(=S)Nc2cccnc2)c(OC)c1	8.5%	1.4%	-8.4%	-0.7%	15.3%	1.3%
O=c1c2ccccc2nnn1-c1ccc(Br)cc1	?	.	?	3.16µM*	.	2.24µM*
COc1ccc(C)cc1NC(=O)CC1NCCNC1=O (stereo not drawn)	.	.	3.7%	.	7.7%	.
Cc1nc(NC2CCCCC2)c2nc(-c3ccccc3)n(CCN(C)C)c2n1	.	-4.1%	.	.	-17.1%	.
CCOc1ccc(C2C(=O)N(C3CCCCC3)CC(=O)N2C2CCCC2)cc1OC (stereo not drawn)	.	.	-13.2%	.	.	.
NC(=O)Cc1nc(-c2ccc(F)cc2)cs1	7.4%	.	-2.2%	4.0%	.	12.7%
CC(C)(C)C1CCc2c(sc(NC(=O)c3ccncc3)c2C(N)=O)C1 (stereo not drawn)	-7.0%	2.1%	2.69µM*	18.3%	3.2%	17.4%
COc1ccc(NC(=O)CCn2cccn2)cc1OC	.	.	3.1%	.	.	.
CS(=O)(=O)c1ccc2nc(NC(=O)c3cc(-c4ccccc4)nn3-c3ccccc3)sc2c1	-5.3%	-1.5%	-6.9%	-3.4%	-27.4%	-1.6%
COc1ccc2c(c1)c1c(c(=O)n(CCc3ccccc3)c(=O)n1Cc1ccc(F)cc1)n2C	.	.	-4.3%	.	.	.
CCOCCCNc1ncnc2c1cnn2-c1ccc(C)c(C)c1	.	.	10.7µM*	.	.	.
CC(C)(C)NC(=O)N1CCC(C(=O)O)CC1	.	.	0.5%	.	.	.
O=C(CSc1nnnn1-c1ccc(Cl)cc1)NC(=O)Nc1ccc2c(c1)OCCO2	17.5%	-2.8%	?	?	?	?
Cc1[nH]c2c(ccc3cccnc32)c1C	5.0%	.	23.9µM*	11.1%	.	18.1%
COc1ccc2c(c1)C(=O)[C@H](OC(=O)NCc1ccc3c(c1)OCO3)[C@@H](c1ccc(OC)c(Br)c1)O2	.	-2.2%	.	.	-5.6%	.
Cc1ccc(SCC(=O)N2CCc3ccccc32)cc1	?	-1.9%	9.53µM*	18.9%	?	?
CC1=CN2C(=N)/C(=C/c3ccc(Sc4ccc(C)cc4)o3)C(=O)N=C2S1	1.3%	3.4%	19µM*	6.5%	2.4%	-8.1%
O=C(NC1CCN(Cc2ccccc2)CC1)c1cccc(S(=O)(=O)Nc2ccc(SC(F)F)cc2)c1	-2.9%	.	.	.	.	.
COc1cc(-c2ccc(N=Nc3ccc4c(S(=O)(=O)O)cc(S(=O)(=O)O)c(N)c4c3O)c(OC)c2)ccc1N=Nc1ccc2c(S(=O)(=O)O)cc(S(=O)(=O)O)c(N)c2c1O	.	10µM*!	.	.	-12.4%[20.6 µM]	.
FC(F)Oc1ccccc1/C=N/Nc1nc2ccccc2o1	19.0%	.	?	?	.	3.98µM*
CC(=O)c1cccc(NC(=O)CN2C(=O)c3ccccc3Sc3ncccc32)c1	.	.	3.8%	.	.	.
NNC(=O)COc1ccc(-c2nccc(-c3ccc(F)cc3)n2)cc1	7.4%	.	?	-14.0%	.	-11.1%
O=C(O)Cn1cc(/C=N/NC(=O)c2cc3cc(Br)ccc3o2)c2ccccc21	1.0%	.	12µM*	0.6%	.	0.7%
COc1cc(/C=C2/C(=O)ON=C2c2ccccc2)ccc1O	2.8%	-1.7%	19µM*	-2.7%	-1.5%	-1.3%
SMILES	ELG1 genotox	Luc counter	FLuc counter	NPC1 prom act	SMN2 splice up	Rab9 promoter act
O=C(O)c1ccccc1C(=O)Nc1ccc(Br)c(C(F)(F)F)c1	1.2%	.	19µM*	-3.6%	.	-0.3%
CCN(CC)CCNC(=O)c1ccc(Cn2c(SCc3ccccc3)nc3cccnc32)cc1	.	.	13.5µM*	.	.	.
Cc1nc(C)c(-c2csc(NCc3ccco3)n2)s1	12.6µM*	-3.4%	15.1µM*	29.2%	?	?
CCCCN=C1NN=C(c2ccc3c(c2)OCCO3)CS1	1.83µM*	-24.1%	3.01µM*	1.26µM*	.	0.891µM*
COc1ccc(Cl)c2sc(N3CCN(C(C)=O)CC3)nc12	-0.5%	.	1.9%	12.2%	.	-1.3%
COc1ccccc1NC(=O)c1cc2c(n(-c3ccc(C)cc3)c1=O)CC(C)(C)CC2=O	.	.	-7.8%	.	-10.8%	.
COc1ccccc1C(=O)NNC(=O)c1csc(N2CCOCC2)n1	-6.8%	.	9.53µM*	6.8%	.	-2.3%
N=S(=O)(O)Cc1noc2ccccc12	.	-2.3%	.	-0.6%[46.1 µM]	-30.3%	-1.7%[46.1 µM]
C/C(=N/O)c1ccccn1	-2.4%	3.2%	-0.1%	2.1%	7.4%	-3.3%
CCOC(=O)c1c(C)[nH]c(C)c1C(=O)COC(=O)CNC(=O)C1CCCCC1	3.4%	-0.1%	2.8%	-5.6%	11.7%	-1.2%
CCOc1ccc(N2CC(NC(=O)c3ccc(S(=O)(=O)N4CCOCC4)cc3)CC2=O)cc1 (stereo not drawn)	.	.	1.8%	.	.	.
COC(=O)c1ccc(COc2cc(O)c3c(c2)OC(C)(C)CC3=O)cc1	-0.2%	2.4%	15.1µM*	20.5%	-49.7%	?
Cc1ccccc1C(=O)Nc1ccc(C(=O)N/N=C/c2ccncc2)cc1	8.4%	2.8%	-16.9%	7.0%	-23.2%	0.6%
CCn1cc2nc(SCC(=O)Nc3ccc(OC)c(Cl)c3)n(Cc3ccc(OC)cc3)c(=O)c2n1	.	.	-8.9%	.	4.8%	.
C/C(=N/NC(=O)c1cccs1)c1c(C)[nH]n(-c2nc3ccccc3s2)c1=O	?	10µM*	0.601µM*	2µM*	11.2µM*	2µM*
Cc1cccc(-n2ncc3c(NCc4ccccc4)ncnc32)c1	18.4µM*	-2.6%	-17.4%	-16.4%	10µM*	-3.9%
COc1ccc(-c2nc3cnc(N4CCNCC4)nc3n(-c3ccccc3)c2=O)cc1	.	-4.6%	.	.	-58.7%	.
CCc1nnc(N/N=C/c2ccccc2F)n1N	-0.3%	-2.8%	4.7%	5.1%	-36.4%	10.5%
CCOC(=O)c1ccc2c(c1)nc(-c1ccccn1)n2CC	?	.	1.51µM*	?	.	3.55µM*
NC(=O)C1CCN(C(=S)c2ccc(-c3ccc(Br)cc3)o2)CC1	10.3µM*!	-0.4%	?	?	8.91µM*	?
CCOc1c2ccc(C(=O)NCCc3ccc(C)cc3)cc2nn1CC	4.2%	-7.5%	-1.5%	1.4%	-29.2%	-1.4%
COc1ccccc1-c1cnn2c(NC3CCCC3)cc(C)nc12	?	.	1.9µM*	?	.	2.82µM*
CSc1nsc(SCC(=O)Nc2ccc3c(c2)OCCO3)n1	10µM*	1.3%	21.3µM*	9.5%	22.4µM*	17.0%
CS(=O)(=O)c1ccc2nc(NC(=O)c3cc4ccccc4o3)sc2c1	0.7%	-4.7%	2.69µM*	?	20.9%	?
